# Measurements published in PubChem BioAssay (EPA / NIEHS).
# Activity calls are given as the source filed them. The calls were made as follows: active = hit-call score of the fitted dose curve at least 0.9, where 1 is the maximum; inactive = score below 0.9.
# Test: ATG_PXRE_CIS: Attagene CIS-FACTORIAL HepG2 Assay for human Pregnane X Receptor Element (PXRE) (AID 2282957)
# Conditions: HepG2 Attagene CIS-FACTORIAL PXRE reporter, mRNA; actives raise or lower the signal
# Protocol: ATG_CIS is a cell-based, multiplexed-readout assay that uses HepG2, a human liver cell line, with measurements taken at 24 hours after chemical dosing in a 24-well plate.ATG_PXRE_CIS is one of 52 assay component(s) measured or calculated from the ATG_CIS assay. It is designed to make measurements of mRNA induction, a form of inducible reporter, as detected with fluorescence intensity signals by Reverse transcription polymerase chain reaction (RT-PCR) and Capillary electrophoresis technology.Data from the assay component ATG_PXRE_CIS was analyzed into 1 assay endpoint. This assay endpoint, ATG_PXRE_CIS, was analyzed with bidirectional fitting relative to DMSO as the negative control and baseline of activity. Using a type of inducible reporter, measures of mRNA for gain or loss-of-signal activity can be used to understand the reporter gene at the transcription factor-level as they relate to the gene NR1I2. Furthermore, this assay endpoint can be referred to as a primary readout, because this assay has produced multiple assay endpoints where this one serves a reporter gene function. To generalize the intended target to other relatable targets, this assay endpoint is annotated to the nuclear receptor intended target family, where the subfamily is non-steroidal.
# Human liver HepG2 cells are transiently transfected with multiple reporter transcription units (MRTUs) in 6-well plates using FuGene 6 reagent (Roche; 3 ml FuGene/1 mg DNA). The MRTU constructs are regulated by a cis-regulating element (promoter). […] A major difference between the CIS and TRANS system is that in CIS activities of endogenous TFs are measured, whereas the TRANS assay evaluates changes in activities of exogenous, chimeric NR-Gal4 proteins. […] At the end of 24 hour incubation, total RNA was isolated using TriZol reagent (Invitrogen). The isolated RNA is then reverse-transcribed using oligo(dT) primer and Mo-MLV reverse transcriptase (Invitrogen) with DNAse I (Ambion) treatment for 30 min. The one-tenth of the produced cDNA was amplified by PCR using Taq DNA polymerase (Invitrogen) and two reporter sequence-specific primers. The PCR products were fluorescently labeled by primer extension with 6-arboxyfluorescein (6-FAM) 5'-labeled reporter sequence-specific primer (2 min at 95 C, 20 s at 68 C and 10 min at 72 C) and these products were digested with 5U of HpaI (New England Biolabs) for 2h at 37 C. The fragments were purified using Qiaquick PCR columns (Qiagen), analyzed on an ABI 3130xL genetic analyzer (Applied Biosystems) with peak positions identified by using a set of X-rhodamine (ROX)-labeled MapMarker1000 molecular weight standards (BioVentures). The raw capillary electrophoresis data was processed using Attagraph software (Attagene).
SMILES,AC50,outcome
C=C(C)c1cccc(C(C)(C)N=C=O)c1,0.0919 µM (active),–
C=CC=CC=CCCCCC,6.94 µM (active),–
C=C[Si](OC(C)=O)(OC(C)=O)OC(C)=O,3.6 µM (active),–
CC(=O)C=CC1C(C)=CCC(C)C1(C)C (stereo not given),0.972 µM (active),–
CCCCCC/C=C\CCCCCCCC(=O)O,–,inactive
CC=CCO,26.8 µM (active),–
CC/C=C\CCOC(=O)CCCCC,–,inactive
C[C@]12C=CC(=O)C=C1CC[C@@H]1[C@@H]2[C@@H](O)C[C@@]2(C)[C@H]1CC[C@]2(O)C(=O)CO,100 µM (active),–
O=C1CC2CC1C1CCCC21 (stereo not given),40.8 µM (active),–
CCCCCCOC(=O)C(C)CC (stereo not given),–,inactive
COC(=O)c1sccc1S(N)(=O)=O,79.3 µM (active),–
CCOc1nc(F)cc2nc(S(=O)(=O)Nc3c(Cl)cccc3C(=O)OC)nn12,7.46 µM (active),–
CCOCC(=O)O,72 µM (active),–
CCCCCCCCCCCCCCCC(=O)OCC,31.1 µM (active),–
O=C1c2ccccc2C(=O)C1c1nc2ccccc2c(Br)c1O,5.42 µM (active),–
O=c1c2ccccc2nnn1CCl,7.09 µM (active),–
CC(C)CC(O)Cc1ccccc1 (stereo not given),71.6 µM (active),–
CCCOC(=O)CCCCC(=O)OCCC,65.4 µM (active),–
CN1C(=O)N(C)C(O)C1O (stereo not given),–,inactive
CC(C)C(=O)C(C)C,–,inactive

SMILES,AC50,outcome
O=S(=O)(O)c1ccccc1C=Cc1ccc(-c2ccc(C=Cc3ccccc3S(=O)(=O)O)cc2)cc1,–,inactive
CC(C)CCCCCOC(=O)CCS,6.6 µM (active),–
CCCCCCCCCCCCCCCC[N+](C)(C)CC,–,inactive
CCc1ccc2c(c1)C(=O)c1ccccc1C2=O,3.01 µM (active),–
CCN(CCO)c1cccc(C)c1,27.8 µM (active),–
CCCCCCCCCCC=CC#N,27.5 µM (active),–
O=C(Nc1ccccc1)c1ccccc1O,27.4 µM (active),–
Cc1c(C)c([N+](=O)[O-])c(C(C)(C)C)c([N+](=O)[O-])c1C,1.93 µM (active),–
CCCCCCCCc1ccc(Nc2ccc(CCCCCCCC)cc2)cc1,6.3 µM (active),–
CCCCCCCOC(=O)CCC,48 µM (active),–
O=C(c1ccccc1)C1CCC1,–,inactive
O=C(/C=C/C=C/c1ccc2c(c1)OCO2)N1CCCCC1,2.37 µM (active),–
CCC(C)OC(=O)c1ccc(O)cc1 (stereo not given),27.8 µM (active),–
O=C1CCCCCCCCCCCCCCCO1,–,inactive
CCOC(=O)c1ccccc1C(=C1C=C(Br)C(=O)C(Br)=C1)c1cc(Br)c(O)c(Br)c1,–,inactive
O=C(C=Cc1ccccc1)OCc1ccccc1,13.2 µM (active),–
CCC(CC)C(=O)O,–,inactive
CC=CC(F)(F)C(F)(F)C(F)(F)F,–,inactive
CCC(Cc1ccccc1)(C(=O)c1ccc(N2CCOCC2)cc1)N(C)C (stereo not given),1.7 µM (active),–
CC(C)(C)C1CCCCC1=O (stereo not given),76.6 µM (active),–
